Test results reported in the supplement of paper PMC8371130.
Structures can show the parent of a compound that is named as a salt.

Test system: HL-1
Assay: relative cell viability (CellTiter-Glo) vs DMSO control (% of DMSO control); higher = more viable cells
Method in brief: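 Viability of HL-1 mouse atrial cardiomyocytes was assessed by CellTiter-Glo luminescence and normalised to vehicle-treated control cells. Cells were plated in 384-well plates at 1000 cells per well with compounds at 40, 200, 1000 or 5000 nM in 0.01% DMSO, and one day later were placed at 1% O2 for 48 h, then reoxygenated for 24 h, or kept in normoxia for the same duration.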

[1] = oxygen condition: hypoxia 48 h (1% O2) + reoxygenation 24 h, 40 nM
[2] = oxygen condition: hypoxia 48 h (1% O2) + reoxygenation 24 h, 200 nM
[3] = oxygen condition: hypoxia 48 h (1% O2) + reoxygenation 24 h, 1000 nM
[4] = oxygen condition: hypoxia 48 h (1% O2) + reoxygenation 24 h, 5000 nM
[5] = oxygen condition: normoxia 72 h, 40 nM
[6] = oxygen condition: normoxia 72 h, 200 nM
[7] = oxygen condition: normoxia 72 h, 1000 nM
[8] = oxygen condition: normoxia 72 h, 5000 nM

SMILES | relative cell viability [1] | relative cell viability [2] | relative cell viability [3] | relative cell viability [4] | relative cell viability [5] | relative cell viability [6] | relative cell viability [7] | relative cell viability [8]
Cc1cccc(Cc2c[nH]cn2)c1C [Detomidine HCl] | 100 | 94.5 | 101 | 103 | 92.9 | 88.2 | 98.6 | 113
COC(=O)C1=CCCN(C)C1 [Arecoline] | 105 | 108 | 106 | 111 | 109 | 112 | 109 | 111
O=C1CC[C@@]2(O)[C@H]3Cc4ccc(O)c5c4[C@@]2(CCN3CC2CC2)[C@H]1O5 [Naltrexone HCl] | 102 | 106 | 99.6 | 108 | 107 | 106 | 113 | 110
CC[C@@H](C(N)=O)N1CCCC1=O [Levetiracetam] | 113 | 109 | 118 | 113 | 109 | 113 | 116 | 117
C[C@]12C/C(=C/O)C(=O)C[C@@H]1CC[C@@H]1[C@@H]2CC[C@@]2(C)[C@H]1CC[C@]2(C)O [Oxymetholone] | 104 | 104 | 104 | 114 | 104 | 102 | 105 | 115
CN1c2ccccc2C(NCCCCCCC(=O)O)c2ccc(Cl)cc2S1(=O)=O (stereo not given) [Tianeptine sodium] | 106 | 105 | 108 | 106 | 98.8 | 103 | 104 | 110
OC(c1ccccc1)(c1ccccc1)C1CCNCC1 [Azacyclonol] | 104 | 104 | 106 | 108 | 108 | 101 | 104 | 115
C[C@]12CC[C@H]3[C@@H](CC[C@@]45O[C@@H]4C(O)=C(C#N)C[C@]35C)[C@@H]1CC[C@@H]2O [Trilostane] | 101 | 104 | 108 | 107 | 113 | 116 | 102 | 108
C[C@]12CCC(=O)C=C1C=C[C@@H]1[C@@H]2CC[C@@]2(C)[C@H]1CC[C@@]2(O)CCC(=O)O [Potassium Canrenoate] | 100 | 96.7 | 97.6 | 103 | 101 | 98.6 | 94.2 | 108
CN1[C@@H]2CC(O)C[C@H]1[C@@H]1O[C@@H]12 (stereo not given in full) [Scopine] | 98.4 | 101 | 100 | 105 | 94.7 | 99.2 | 96.5 | 105
CC(C)N(CCNC(=O)CN1CCCC1=O)C(C)C [Pramiracetam] | 104 | 103 | 106 | 112 | 98.6 | 104 | 107 | 111
CC(C)NCC(O)c1ccccc1Cl (stereo not given) [Clorprenaline HCL] | 104 | 102 | 106 | 117 | 105 | 102 | 103 | 108
O=P1(N(CCCl)CCCl)NCCCO1 (stereo not given) [Cyclophosphamide monohydrate] | 100 | 94.2 | 97.1 | 108 | 104 | 97 | 106 | 111
C/C=C(\C)C(=O)N[C@@H](c1ccccc1)[C@@H](O)C(=O)O[C@H]1C[C@@]2(O)[C@@H](OC(=O)c3ccccc3)[C@@H]3[C@]4(OC(C)=O)CO[C@@H]4C[C@H](O)[C@@]3(C)C(=O)[C@H](OC(C)=O)C(=C1C)C2(C)C [Cephalomannine] | 24.9 | 28 | 23.6 | 28 | 21.5 | 21.7 | 20.2 | 25.3
O=c1[nH]c2ccccc2n1CCCN1CCC(n2c(=O)[nH]c3cc(Cl)ccc32)CC1 [Domperidone] | 104 | 105 | 102 | 109 | 100 | 98.5 | 101 | 113
C#C[C@]1(O)C=C[C@H]2[C@@H]3CCC4=CC(=O)CC[C@@H]4[C@H]3CC[C@@]21CC [Gestodene] | 102 | 100 | 109 | 107 | 111 | 103 | 105 | 106
CN1[C@@H]2CC[C@H]1C[C@@H](OC(=O)[C@H](CO)c1ccccc1)C2 [Hyoscyamine] | 104 | 103 | 109 | 106 | 109 | 101 | 114 | 116
CNC(=O)Oc1ccc2c(c1)[C@]1(C)CCN(C)[C@@H]1N2C [Physostigmine Salicylate] | 89.5 | 84.3 | 69.5 | 41.9 | 84.3 | 84.1 | 64.7 | 48.8
CCOC(=O)c1cncn1[C@H](C)c1ccccc1 [Etomidate] | 101 | 107 | 118 | 115 | 104 | 109 | 104 | 109
CN1C(=O)COc2c(C(=O)NC3CN4CCC3CC4)cc(Cl)cc21 (stereo not given) [Azasetron HCl] | 98.7 | 97.9 | 105 | 106 | 94.8 | 98.3 | 110 | 107
O=C(O[C@H]1C[N+]2(CCCOc3ccccc3)CCC1CC2)C(O)(c1cccs1)c1cccs1 [Aclidinium Bromide] | 104 | 108 | 108 | 110 | 103 | 115 | 106 | 121
Cc1cccc(C)c1NC(=O)CN1CCCC1=O [Nefiracetam] | 101 | 99.1 | 102 | 104 | 101 | 97.1 | 105 | 101
N.N.[Cl][Pt][Cl] [Cisplatin] | 91.6 | 77.8 | 80.1 | 111 | 82.7 | 80.6 | 89.5 | 110
CNC1CC(N)C(O)C(OC2OC(CO)C(O)C3OC4(OC(C(N)CO)C(O)C(O)C4O)OC23)C1O (stereo not given) [Hygromycin B] | 108 | 102 | 107 | 110 | 104 | 106 | 110 | 106
CC[N+]1(C)CCCC(OC(=O)C(O)(c2ccccc2)c2ccccc2)C1 (stereo not given) [Pipenzolate Bromide] | 101 | 98.3 | 102 | 105 | 100 | 111 | 101 | 116
O=C(O)c1nn(Cc2ccc(Cl)cc2Cl)c2ccccc12 [Lonidamine] | 104 | 105 | 109 | 111 | 111 | 102 | 122 | 112
CCN(C)C(=O)Oc1cccc([C@H](C)N(C)C)c1 [Rivastigmine tartrate] | 105 | 102 | 110 | 109 | 99.9 | 106 | 108 | 105
C[N+]1(C)[C@@H]2C[C@@H](OC(=O)[C@H](CO)c3ccccc3)C[C@H]1[C@@H]1O[C@@H]12 [Methscopolamine] | 99.5 | 101 | 100 | 106 | 97.5 | 101 | 101 | 101

SMILES | relative cell viability [1] | relative cell viability [2] | relative cell viability [3] | relative cell viability [4] | relative cell viability [5] | relative cell viability [6] | relative cell viability [7] | relative cell viability [8]
CNCC(=O)c1ccc(O)c(O)c1 [Adrenalone HCl] | 97.4 | 101 | 106 | 108 | 99.1 | 105 | 99.6 | 107
C[C@]12CC[C@H](O)CC1=CC[C@@H]1[C@@H]2CC[C@]2(C)C(=O)CC[C@@H]12 [Dehydroepiandrosterone] | 102 | 94 | 96.2 | 111 | 95.4 | 95.8 | 93.8 | 111
COc1ccc(C(CN(C)C)C2(O)CCCCC2)cc1 (stereo not given) [Venlafaxine] | 97.2 | 96.1 | 101 | 102 | 102 | 96.1 | 99.5 | 108
CC(=O)O[C@@]12CO[C@@H]1C[C@H](O)[C@@]1(C)C(=O)[C@H](O)C3=C(C)[C@@H](O)C[C@@](O)([C@@H](OC(=O)c4ccccc4)[C@H]21)C3(C)C | 86.6 | 102 | 105 | 113 | 105 | 105 | 103 | 124
COc1ccc(OC)c(C(O)C(C)N)c1 (stereo not given) [Methoxamine HCl] | 107 | 102 | 101 | 102 | 102 | 105 | 80.9 | 123
Cc1cccc([C@H](C)c2c[nH]cn2)c1C [Dexmedetomidine HCl] | 111 | 107 | 102 | 89.4 | 106 | 96.7 | 98.5 | 99.5
CN(C)C(=O)Oc1cccc([N+](C)(C)C)c1 [Neostigmine bromide] | 106 | 100 | 97.4 | 113 | 101 | 105 | 103 | 109
C=CC[C@]1(O)CC[C@H]2[C@@H]3CCC4=CC(=O)CCC4=C3C=C[C@@]21C [Altrenogest] | 105 | 110 | 106 | 108 | 104 | 107 | 102 | 105
CCC1(c2cccc(O)c2)CCCCN(C)C1 (stereo not given) [Meptazinol HCl] | 97.8 | 103 | 103 | 109 | 97.7 | 98.3 | 102 | 108
Cc1cccc(C)c1NC1=NCCCS1 [Xylazine HCl] | 99.5 | 101 | 103 | 107 | 106 | 98.1 | 102 | 105
CC(O)(CS(=O)(=O)c1ccc(F)cc1)C(=O)Nc1ccc(C#N)c(C(F)(F)F)c1 (stereo not given) [Bicalutamide] | 106 | 107 | 107 | 104 | 106 | 111 | 110 | 107
NCCc1c[nH]c2ccc(O)cc12 [Serotonin HCl] | 102 | 96.6 | 99.8 | 107 | 101 | 101 | 100 | 113
CCC(COC(=O)c1cc(OC)c(OC)c(OC)c1)(c1ccccc1)N(C)C (stereo not given) [Trimebutine] | 104 | 95.7 | 100 | 103 | 98.5 | 98.1 | 101 | 104
C[C@@H]1O[C@@H](O[C@H]2C[C@@H](O)[C@]3(CO)[C@H]4[C@H](O)C[C@]5(C)[C@@H](C6=CC(=O)OC6)CC[C@]5(O)[C@@H]4CC[C@]3(O)C2)[C@H](O)[C@H](O)[C@H]1O [Ouabain] | 101 | 103 | 95.3 | 115 | 105 | 105 | 98.8 | 124
Cn1c(CCCC(=O)O)nc2cc(N(CCCl)CCCl)ccc21 [Bendamustine HCL] | 111 | 111 | 108 | 110 | 114 | 114 | 110 | 111
CN(C)C(=O)Oc1ccc[n+](C)c1 [Pyridostigmine Bromide] | 98.7 | 104 | 103 | 103 | 92.1 | 104 | 95.5 | 100
CC(=O)O[C@H]1C[C@@H]2CC[C@@H]3[C@H](CC[C@@]4(C)[C@H]3C[C@H]([N+]3(C)CCCCC3)[C@@H]4OC(C)=O)[C@@]2(C)C[C@@H]1[N+]1(C)CCCCC1 [Pancuronium] | 103 | 101 | 102 | 109 | 101 | 105 | 108 | 101
C=C1C[C@@H]2[C@H](CC[C@]3(C)C(=O)CC[C@@H]23)[C@@]2(C)C=CC(=O)C=C12 [Exemestane] | 108 | 98.9 | 107 | 105 | 107 | 106 | 124 | 112
C[N+](C)(C)CCCCCCCCCC[N+](C)(C)C [Decamethonium bromide] | 106 | 103 | 107 | 112 | 107 | 103 | 106 | 117
CCCN1C[C@H](CSC)C[C@@H]2c3cccc4[nH]cc(c34)C[C@H]21 [Pergolide mesylate] | 103 | 100 | 106 | 109 | 105 | 102 | 110 | 120
O=P1(NCCCl)OCCCN1CCCl (stereo not given) [Ifosfamide] | 110 | 117 | 124 | 109 | 103 | 101 | 117 | 112
CCC1(c2ccc(N)cc2)CCC(=O)NC1=O (stereo not given) [Aminoglutethimide] | 104 | 99.3 | 89.1 | 72.3 | 99.4 | 93.8 | 92.1 | 66.7
CC[C@@]1(O)C(=O)OCc2c1cc1n(c2=O)Cc2cc3ccccc3nc2-1 [Camptothecin] | 104 | 103 | 93.9 | 37.7 | 104 | 105 | 89.7 | 35.6
O=C(O[C@H]1C[C@H]2CC[C@@H](C1)[N+]21CCCC1)C(O)(c1ccccc1)c1ccccc1 [Trospium chloride] | 95 | 98.6 | 90.1 | 105 | 103 | 95.1 | 95.8 | 101
COc1ccc(C(=O)N2CCCC2=O)cc1 [Aniracetam] | 106 | 111 | 110 | 113 | 101 | 104 | 111 | 116
Cc1cccc([C@H](C)c2c[nH]cn2)c1C [Dexmedetomidine] | 112 | 105 | 106 | 107 | 107 | 104 | 118 | 116
C=CCN1CC[C@]23c4c5ccc(O)c4O[C@H]2C(=O)CC[C@@]3(O)[C@H]1C5 [Naloxone HCl] | 109 | 103 | 104 | 117 | 104 | 104 | 109 | 113
